Measurements: the supplement of paper PMC10849652
The full data set covers some 7,900 targets. This sample favours those with a hit. About 0.6% of all pairs of compound and target were hits.

Assays:
Experiment in all cases: log2 fold change, soluble protein after heating vs DMSO (PISA); higher = thermal stabilisation; K562 cells, 10 uM, 30 min; active = over 0.2 and 3.5 SD of the protein, either way, in both replicates (recomputed)
[1] = compound: CC1=C(C=C(C=C1)NC(=O)C2=CC(=CC=C2)C(C)(C)C#N)NC3=CC4=C(C=C3)N=CN(C4=O)C
Method in brief: (§1)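 K562 cells at 2×10^6 cells/mL were given 10 μM compound for 30 min. Aliquots then went through 3 min of heating across 48°C-58°C, were pooled, and were extracted in PBS with 0.5% NP-40 at 4°C, and the supernatant after 21,000xg for 90 min was quantified by TMTpro 16plex LC-MS/MS with channel sums equalised. Thermal stability relative to control samples, from duplicates, is given as log2 fold change.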

[2] = compound: CC1=C(C=C(C=C1)NC(=O)C2=CC(=CC=C2)N(C)C)NC(=O)C3=CC=C(C=C3)O
Method in brief: as §1

[3] = compound: CC1=CC=C(C=C1)SC2=C3C=C(SC3=CN=C2)C(=O)N
Method in brief: as §1

[4] = compound: CC1=NC(=CC=C1)C2=C(N=C(N2)C(C)(C)C)C3=CC4=NC=CN=C4C=C3
Method in brief: as §1

Nexturastat A = compound: CCCCN(Cc1ccc(C(=O)NO)cc1)C(=O)Nc1ccccc1 [Nexturastat A]
Method in brief: as §1

vemurafenib = compound: CCCS(=O)(=O)Nc1ccc(F)c(C(=O)c2c[nH]c3ncc(-c4ccc(Cl)cc4)cc23)c1F [vemurafenib]
Method in brief: as §1

[5] = compound: CCCS(=O)(=O)Nc1ccc(F)c(C(=O)c2c[nH]c3ncc(Cl)cc23)c1F
Method in brief: as §1

[6] = compound: CCCc1cc(C)[nH]c(=O)c1CNC(=O)c1cc(-c2ccnc(N3CCN(C)CC3)c2)cc2c1cnn2C(C)C
Method in brief: as §1

givinostat = compound: CCN(CC)Cc1ccc2cc(COC(=O)Nc3ccc(C(=O)NO)cc3)ccc2c1 [givinostat]
Method in brief: as §1

barasertib = compound: CCN(CCCOc1ccc2c(Nc3cc(CC(=O)Nc4cccc(F)c4)[nH]n3)ncnc2c1)CCOP(=O)(O)O [barasertib]
Method in brief: as §1

[7] = compound: CC[C@@H]1C(=O)N(C)c2cnc(Nc3ccc(C(=O)NC4CCN(C)CC4)cc3OC)nc2N1C1CCCC1
Method in brief: as §1

volasertib = compound: CC[C@@H]1C(=O)N(C)c2cnc(Nc3ccc(C(=O)N[C@H]4CC[C@H](N5CCN(CC6CC6)CC5)CC4)cc3OC)nc2N1C(C)C [volasertib]
Method in brief: as §1

[8] = compound: CC[C@H](C)N1C=C(C2=C(C=C(C=C21)C3=CN=C(C=C3)N4CCNCC4)C(=O)NCC5=C(C=C(NC5=O)C)C)C
Method in brief: as §1

epoxomicin = compound: CC[C@H](C)[C@@H](C(=O)N[C@@H]([C@@H](C)O)C(=O)N[C@@H](CC(C)C)C(=O)[C@]1(CO1)C)NC(=O)[C@H]([C@@H](C)CC)N(C)C(=O)C [epoxomicin]
Method in brief: as §1

[9] = compound: CCn1c(C(=O)N(C2CC2)C2CC2)cc2c3c(ncn3C)c(Nc3cc(C)n(C)n3)nc21
Method in brief: as §1

[10] = compound: CCn1cc(-c2ccnc3[nH]c(-c4cccc(CN(C)C)c4)cc23)c(-c2ccc(NC(=O)N(C)C)cc2)n1
Method in brief: as §1

[11] = compound: CN(C)CC(=O)Nc1ccc2[nH]c(=O)c3ccccc3c2c1
Method in brief: as §1

rosiglitazone = compound: CN(CCOC1=CC=C(C=C1)C[C@H]2C(=O)NC(=O)S2)C3=CC=CC=N3 (racemic) [rosiglitazone]
Method in brief: as §1

[12] = compound: CN1C2=C(C3=C1C(=O)N(N=C3)CC4=CC(=CC=C4)N)SC(=C2)S(=O)C
Method in brief: as §1

[13] = compound: CN1CCC(CNc2ccc3ncc(-c4cccc(OC(F)(F)F)c4)n3n2)CC1
Method in brief: as §1

Measured: log2 fold change

KIF11 (UniProt P52732)
inactive: [1] -0.032 | [2] -0.119 | [3] -0.005 | [4] -0.033 | Nexturastat A 0.155 | vemurafenib 0.071 | [5] 0.077 | [6] 0.076 | givinostat 0.09 | barasertib 0.049 | [7] 0.016 | volasertib -0.42 | [8] 0.081 | epoxomicin -0.032 | [9] -0.076 | [10] 0.023 | [11] 0.041 | rosiglitazone 0.031 | [12] 0.182 | [13] 0.022

LEMD2 (UniProt Q8NC56)
inactive: [1] -0.068 | [2] -0.02 | [3] 0.038 | [4] 0.051 | Nexturastat A -0.002 | vemurafenib -0.001 | [5] 0.045 | [6] 0.002 | givinostat -0.022 | barasertib 0.017 | [7] -0.212 | [8] 0.034 | epoxomicin -0.002 | [9] -0.02 | [10] 0.028 | [11] 0.091 | rosiglitazone 0.023 | [12] -0.006
active: volasertib -0.422 | [13] -0.338

LEMD3 (UniProt Q9Y2U8)
Sequence of UniProt Q9Y2U8 (Q9Y2U8 whole entry, looked up): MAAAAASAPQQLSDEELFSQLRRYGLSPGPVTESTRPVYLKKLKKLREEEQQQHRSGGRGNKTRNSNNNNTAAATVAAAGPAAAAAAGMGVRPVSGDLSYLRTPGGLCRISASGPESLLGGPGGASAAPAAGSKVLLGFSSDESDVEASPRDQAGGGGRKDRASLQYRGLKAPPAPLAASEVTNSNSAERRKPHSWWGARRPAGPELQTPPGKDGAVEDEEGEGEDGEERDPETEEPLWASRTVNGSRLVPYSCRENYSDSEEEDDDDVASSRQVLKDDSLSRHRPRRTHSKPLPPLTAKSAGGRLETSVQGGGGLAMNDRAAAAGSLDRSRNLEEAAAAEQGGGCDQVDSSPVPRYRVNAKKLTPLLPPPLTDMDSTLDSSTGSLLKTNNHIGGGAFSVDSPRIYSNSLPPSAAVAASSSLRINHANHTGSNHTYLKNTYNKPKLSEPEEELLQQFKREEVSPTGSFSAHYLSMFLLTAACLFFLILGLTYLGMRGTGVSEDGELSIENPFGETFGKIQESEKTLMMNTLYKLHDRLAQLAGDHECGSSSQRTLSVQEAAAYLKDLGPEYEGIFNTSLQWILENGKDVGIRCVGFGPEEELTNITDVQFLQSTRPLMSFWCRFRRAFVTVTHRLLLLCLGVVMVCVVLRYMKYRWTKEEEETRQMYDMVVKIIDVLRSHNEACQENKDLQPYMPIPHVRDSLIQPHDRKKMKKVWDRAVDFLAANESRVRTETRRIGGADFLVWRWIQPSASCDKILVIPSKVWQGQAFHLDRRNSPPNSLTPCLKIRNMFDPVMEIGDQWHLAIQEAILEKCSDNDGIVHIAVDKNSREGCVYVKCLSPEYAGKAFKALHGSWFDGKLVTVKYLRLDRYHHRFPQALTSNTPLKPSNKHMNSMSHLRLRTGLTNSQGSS
inactive: [1] -0.066 | [2] -0.071 | [3] -0.005 | [4] -0.017 | Nexturastat A 0.026 | vemurafenib 0.056 | [5] 0.005 | [6] 0.054 | givinostat 0.077 | barasertib 0.023 | [7] -0.096 | [8] -0.063 | epoxomicin 0.095 | [9] -0.076 | [10] 0.003 | [11] 0.123 | rosiglitazone -0.03 | [12] -0.016 | [13] -0.081
active: volasertib -0.324

MAPK9 (UniProt P45984)
inactive: [1] 0 | [2] -0.011 | [3] -0.078 | [4] 0.044 | Nexturastat A -0.057 | vemurafenib -0.005 | [5] -0.07 | [6] 0.034 | givinostat 0.038 | barasertib -0.022 | [7] -0.055 | volasertib -0.087 | [8] 0.006 | epoxomicin -0.005 | [9] -0.004 | [10] 0.03 | [11] 0 | rosiglitazone 0.04 | [12] -0.038 | [13] -0.071

LUC7L (UniProt Q9NQ29)
Sequence of UniProt Q9NQ29 (Q9NQ29 whole entry, looked up): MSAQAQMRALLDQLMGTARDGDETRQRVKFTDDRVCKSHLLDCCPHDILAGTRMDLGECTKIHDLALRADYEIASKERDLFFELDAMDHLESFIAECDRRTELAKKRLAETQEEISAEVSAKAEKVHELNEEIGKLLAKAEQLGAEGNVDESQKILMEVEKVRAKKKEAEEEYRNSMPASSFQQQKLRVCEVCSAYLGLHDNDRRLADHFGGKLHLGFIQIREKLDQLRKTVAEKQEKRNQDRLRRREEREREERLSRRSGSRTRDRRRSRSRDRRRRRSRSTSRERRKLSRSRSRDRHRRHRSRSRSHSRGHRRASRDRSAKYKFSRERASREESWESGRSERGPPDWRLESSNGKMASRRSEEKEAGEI
inactive: [1] 0.028 | [2] 0.003 | [3] -0.022 | [4] -0.021 | Nexturastat A 0.054 | vemurafenib -0.007 | [5] -0.004 | [6] 0.027 | givinostat -0.034 | barasertib -0.01 | [7] 0.006 | volasertib -0.005 | [8] 0.005 | epoxomicin -0.052 | [9] 0.048 | [10] 0.01 | [11] -0.043 | rosiglitazone -0.003 | [12] 0.108 | [13] 0.052

IK (UniProt Q13123)
active: volasertib -0.366
inactive: [1] 0.032 | [2] 0.039 | [3] -0.035 | [4] -0.026 | Nexturastat A 0.093 | vemurafenib 0.086 | [5] -0.002 | [6] 0.036 | givinostat 0.021 | barasertib 0.047 | [7] -0.136 | [8] 0.02 | epoxomicin 0.125 | [9] -0.053 | [10] 0.069 | [11] -0.034 | rosiglitazone 0.02 | [12] 0.145 | [13] -0.035

LARP4 isoform 4 (UniProt Q71RC2)
Sequence of UniProt Q71RC2 (Q71RC2 whole entry, looked up): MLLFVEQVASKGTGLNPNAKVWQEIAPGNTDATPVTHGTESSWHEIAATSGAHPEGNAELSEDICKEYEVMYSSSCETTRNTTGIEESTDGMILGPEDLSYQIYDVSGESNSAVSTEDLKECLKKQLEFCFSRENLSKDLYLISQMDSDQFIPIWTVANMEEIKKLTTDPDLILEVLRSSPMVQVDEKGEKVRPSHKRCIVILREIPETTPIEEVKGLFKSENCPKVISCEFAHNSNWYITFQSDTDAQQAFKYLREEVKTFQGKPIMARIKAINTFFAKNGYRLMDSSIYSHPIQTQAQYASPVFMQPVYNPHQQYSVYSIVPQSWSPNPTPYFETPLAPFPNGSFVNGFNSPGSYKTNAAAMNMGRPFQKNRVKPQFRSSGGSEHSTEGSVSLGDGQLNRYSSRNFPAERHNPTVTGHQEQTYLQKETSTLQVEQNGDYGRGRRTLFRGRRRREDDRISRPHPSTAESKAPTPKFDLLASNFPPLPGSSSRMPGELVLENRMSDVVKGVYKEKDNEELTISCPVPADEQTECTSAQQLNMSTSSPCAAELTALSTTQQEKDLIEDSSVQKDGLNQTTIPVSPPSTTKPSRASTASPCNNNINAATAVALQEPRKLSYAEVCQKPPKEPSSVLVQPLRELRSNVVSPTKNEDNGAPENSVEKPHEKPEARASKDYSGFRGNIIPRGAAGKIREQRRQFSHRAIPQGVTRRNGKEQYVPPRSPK
inactive: [1] 0.066 | [2] 0.005 | [3] -0.041 | [4] -0.002 | Nexturastat A 0.251 | vemurafenib -0.017 | [5] 0.018 | [6] 0.054 | givinostat 0.04 | barasertib -0.053 | [7] -0.016 | volasertib -0.351 | [8] 0.117 | epoxomicin -0.107 | [9] 0.005 | [10] 0.07 | [11] 0.009 | rosiglitazone 0.018 | [12] 0.137 | [13] -0.252

MAIP1 (UniProt Q8WWC4)
Sequence of UniProt Q8WWC4 (Q8WWC4 whole entry, looked up): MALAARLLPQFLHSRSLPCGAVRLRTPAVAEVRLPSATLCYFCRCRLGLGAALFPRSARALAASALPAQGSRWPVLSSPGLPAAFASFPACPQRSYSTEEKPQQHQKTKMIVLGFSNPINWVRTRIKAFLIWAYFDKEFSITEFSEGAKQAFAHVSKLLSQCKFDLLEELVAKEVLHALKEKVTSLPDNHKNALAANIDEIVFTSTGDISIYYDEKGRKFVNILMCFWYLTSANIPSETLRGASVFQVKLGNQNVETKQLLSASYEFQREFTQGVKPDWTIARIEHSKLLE
active: [13] -0.396
inactive: [1] -0.022 | [2] -0.005 | [3] 0.083 | [4] 0.088 | Nexturastat A -0.033 | vemurafenib 0.034 | [5] 0.057 | [6] -0.034 | givinostat 0.001 | barasertib -0.002 | [7] -0.086 | volasertib -0.098 | [8] -0.023 | epoxomicin -0.068 | [9] 0.034 | [10] -0.015 | [11] 0.026 | rosiglitazone -0.001 | [12] -0.052

LPIN1 isoform 7 (UniProt Q14693)
inactive: [1] -0.022 | [2] 0.018 | [3] -0.022 | [4] -0.026 | Nexturastat A -0.023 | vemurafenib -0.004 | [5] 0.015 | [6] 0.029 | givinostat 0.012 | barasertib 0.023 | [7] 0.06 | volasertib -0.002 | [8] 0.063 | epoxomicin 0.098 | [9] 0.011 | [10] -0.045 | [11] 0.012 | rosiglitazone 0.055 | [12] 0.008 | [13] -0.016

JMJD6 isoform 3 (UniProt Q6NYC1)
active: volasertib -0.306
inactive: [1] 0.055 | [2] -0.085 | [3] 0.092 | [4] 0.024 | Nexturastat A -0.147 | vemurafenib 0.002 | [5] 0.049 | [6] 0.071 | givinostat -0.095 | barasertib -0.007 | [7] -0.044 | [8] -0.012 | epoxomicin -0.015 | [9] -0.037 | [10] -0.009 | [11] -0.006 | rosiglitazone 0.031 | [12] 0.006 | [13] -0.09

KIFBP (UniProt Q96EK5)
Sequence of UniProt Q96EK5 (Q96EK5 whole entry, looked up): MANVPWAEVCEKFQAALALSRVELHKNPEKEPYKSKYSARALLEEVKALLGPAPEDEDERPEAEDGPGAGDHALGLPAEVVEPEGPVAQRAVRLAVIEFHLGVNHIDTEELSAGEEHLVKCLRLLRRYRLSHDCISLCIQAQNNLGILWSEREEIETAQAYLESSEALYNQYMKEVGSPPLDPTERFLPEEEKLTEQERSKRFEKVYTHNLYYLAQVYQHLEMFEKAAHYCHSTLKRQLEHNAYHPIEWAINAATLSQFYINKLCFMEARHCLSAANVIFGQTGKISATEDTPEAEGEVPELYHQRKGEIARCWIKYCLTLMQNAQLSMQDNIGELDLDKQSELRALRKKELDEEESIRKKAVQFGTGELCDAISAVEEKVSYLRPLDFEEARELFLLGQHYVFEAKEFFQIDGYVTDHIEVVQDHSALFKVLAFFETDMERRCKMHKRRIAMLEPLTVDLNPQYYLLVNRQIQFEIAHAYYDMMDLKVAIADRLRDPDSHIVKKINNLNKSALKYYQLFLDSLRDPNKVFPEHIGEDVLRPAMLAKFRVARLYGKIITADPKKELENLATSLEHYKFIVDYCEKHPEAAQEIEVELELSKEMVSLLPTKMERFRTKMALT
inactive: [1] 0.019 | [2] 0.034 | [3] 0.052 | [4] 0.027 | Nexturastat A -0.107 | vemurafenib 0.067 | [5] 0.093 | [6] -0.013 | givinostat -0.004 | barasertib 0.022 | [7] -0.007 | [8] 0.11 | epoxomicin -0.035 | [9] -0.036 | [10] 0.017 | [11] 0.038 | rosiglitazone 0.11 | [12] 0.095 | [13] -0.046
active: volasertib -0.333

LEO1 (UniProt Q8WVC0)
inactive: [1] -0.086 | [2] -0.113 | [3] 0 | [4] -0.075 | Nexturastat A 0.109 | vemurafenib -0.025 | [5] 0.033 | [6] 0.029 | givinostat 0.118 | barasertib 0.032 | [7] -0.021 | [8] -0.013 | epoxomicin -0.001 | [9] -0.007 | [10] -0.051 | [11] 0.121 | rosiglitazone 0.006 | [12] -0.033 | [13] -0.048
active: volasertib -0.402

IPO13 (UniProt O94829)
Sequence of UniProt O94829 (O94829 whole entry, looked up): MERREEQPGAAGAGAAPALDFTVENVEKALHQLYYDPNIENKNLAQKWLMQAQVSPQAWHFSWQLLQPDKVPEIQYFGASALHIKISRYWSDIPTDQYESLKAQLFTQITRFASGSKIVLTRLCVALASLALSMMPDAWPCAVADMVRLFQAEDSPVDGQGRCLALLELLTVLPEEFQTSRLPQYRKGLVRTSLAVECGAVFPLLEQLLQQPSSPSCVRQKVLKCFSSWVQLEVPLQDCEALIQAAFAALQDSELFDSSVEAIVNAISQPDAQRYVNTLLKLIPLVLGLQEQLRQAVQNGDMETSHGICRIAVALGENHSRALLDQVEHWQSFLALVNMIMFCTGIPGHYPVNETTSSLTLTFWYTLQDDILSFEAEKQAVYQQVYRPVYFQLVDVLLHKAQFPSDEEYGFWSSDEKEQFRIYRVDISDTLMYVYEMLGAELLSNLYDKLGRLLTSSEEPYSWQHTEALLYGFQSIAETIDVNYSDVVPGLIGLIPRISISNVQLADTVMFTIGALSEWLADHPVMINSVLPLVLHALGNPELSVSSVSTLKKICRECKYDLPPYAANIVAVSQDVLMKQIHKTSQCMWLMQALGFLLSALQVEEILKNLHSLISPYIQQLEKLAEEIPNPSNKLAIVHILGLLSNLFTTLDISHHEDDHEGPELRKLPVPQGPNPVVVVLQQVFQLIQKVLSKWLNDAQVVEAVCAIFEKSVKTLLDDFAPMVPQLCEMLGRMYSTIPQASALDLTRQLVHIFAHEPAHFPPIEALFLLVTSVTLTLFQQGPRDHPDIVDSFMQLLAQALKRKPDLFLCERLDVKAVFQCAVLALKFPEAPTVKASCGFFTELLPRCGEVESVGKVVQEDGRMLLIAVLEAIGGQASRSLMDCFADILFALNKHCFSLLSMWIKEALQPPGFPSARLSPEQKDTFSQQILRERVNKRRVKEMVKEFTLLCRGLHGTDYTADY
active: [7] -0.367 | volasertib -0.291 | [13] -0.333
inactive: [1] 0.068 | [2] -0.013 | [3] -0.008 | [4] -0.027 | Nexturastat A -0.03 | vemurafenib -0.01 | [5] 0.047 | [6] 0.009 | givinostat -0.011 | barasertib 0.044 | [8] -0.081 | epoxomicin 0.048 | [9] 0.015 | [10] -0.084 | [11] -0.013 | rosiglitazone 0.072 | [12] 0.048

MFN2 (UniProt O95140)
Sequence of UniProt O95140 (O95140 whole entry, looked up): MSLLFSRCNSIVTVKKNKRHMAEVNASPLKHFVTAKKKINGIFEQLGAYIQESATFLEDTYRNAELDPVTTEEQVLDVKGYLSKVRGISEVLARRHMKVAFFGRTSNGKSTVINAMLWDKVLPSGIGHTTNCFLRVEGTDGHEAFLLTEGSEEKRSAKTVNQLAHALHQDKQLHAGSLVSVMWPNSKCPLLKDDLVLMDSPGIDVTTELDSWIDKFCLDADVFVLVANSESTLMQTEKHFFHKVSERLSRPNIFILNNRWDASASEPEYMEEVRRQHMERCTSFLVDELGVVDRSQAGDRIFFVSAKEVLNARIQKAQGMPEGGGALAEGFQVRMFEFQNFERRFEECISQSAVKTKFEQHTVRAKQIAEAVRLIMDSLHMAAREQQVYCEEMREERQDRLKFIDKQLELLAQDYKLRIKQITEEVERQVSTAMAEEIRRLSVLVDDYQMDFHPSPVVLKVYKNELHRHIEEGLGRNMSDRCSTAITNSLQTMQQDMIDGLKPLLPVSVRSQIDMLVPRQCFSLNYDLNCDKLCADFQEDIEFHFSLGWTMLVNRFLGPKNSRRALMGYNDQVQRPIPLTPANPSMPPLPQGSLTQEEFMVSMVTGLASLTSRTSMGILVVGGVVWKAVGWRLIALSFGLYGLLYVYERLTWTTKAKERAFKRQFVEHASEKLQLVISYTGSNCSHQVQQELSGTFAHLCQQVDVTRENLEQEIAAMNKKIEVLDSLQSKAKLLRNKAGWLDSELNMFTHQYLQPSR
inactive: [1] -0.021 | [2] -0.029 | [3] 0.018 | [4] 0.009 | Nexturastat A -0.022 | vemurafenib 0.019 | [5] 0.064 | [6] -0.004 | givinostat 0.01 | barasertib 0.025 | [7] -0.1 | volasertib -0.23 | [8] 0.011 | epoxomicin 0.047 | [9] -0.004 | [10] 0.011 | [11] 0.009 | rosiglitazone 0.03 | [12] -0.011 | [13] -0.213

MAP3K20 (UniProt Q9NYL2)
active: [1] -0.448
inactive: [2] -0.098 | [3] -0.014 | [4] 0.03 | Nexturastat A 0.062 | vemurafenib -0.254 | [5] -0.163 | [6] 0.022 | givinostat -0.089 | barasertib -0.02 | [7] 0.038 | volasertib -0.026 | [8] 0.08 | epoxomicin 0.008 | [9] 0.011 | [10] -0.016 | [11] -0.02 | rosiglitazone 0.035 | [12] 0.126 | [13] -0.12

MAP2K1 (UniProt Q02750)
Sequence of UniProt Q02750 (Q02750 whole entry, looked up): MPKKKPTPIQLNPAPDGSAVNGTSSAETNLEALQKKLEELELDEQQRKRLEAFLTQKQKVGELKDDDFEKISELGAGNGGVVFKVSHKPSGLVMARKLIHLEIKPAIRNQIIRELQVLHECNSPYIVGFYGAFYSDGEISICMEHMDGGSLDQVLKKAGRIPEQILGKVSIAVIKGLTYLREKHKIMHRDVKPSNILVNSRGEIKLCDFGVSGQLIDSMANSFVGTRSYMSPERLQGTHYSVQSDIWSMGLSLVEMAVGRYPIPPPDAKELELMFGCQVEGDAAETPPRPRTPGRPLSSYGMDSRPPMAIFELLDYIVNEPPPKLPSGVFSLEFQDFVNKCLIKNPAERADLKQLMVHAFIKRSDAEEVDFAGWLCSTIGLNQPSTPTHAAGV
inactive: [1] -0.013 | [2] 0.001 | [3] 0.029 | [4] 0.049 | Nexturastat A -0.061 | vemurafenib -0.009 | [5] 0.018 | [6] 0.129 | givinostat 0.007 | barasertib 0.005 | [7] -0.017 | volasertib -0.058 | [8] 0.024 | epoxomicin 0.053 | [9] -0.006 | [10] -0.092 | [11] 0.032 | rosiglitazone 0.029 | [12] -0.06 | [13] -0.113
